From PubChem BioAssay (EPA / NIEHS)
The source made the active and inactive calls. How the source made its calls: active means hit-call score of the fitted dose curve at least 0.9, where 1 is the maximum; inactive means score below 0.9.

Experiments:
Settings in all cases: mRNA level, 48 h; actives raise or lower the signal
[1] = read-out: growth arrest and DNA damage 45 (GADD45B), GADD45B (gene 4616); experiment: LTEA_HepaRG_GADD45B: Life Technologies and Expression Analysis (LTEA) Assay for growth arrest and DNA damage 45 (GADD45B) using HepaRG (AID 2283461)
In short: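 Transcript level quantified by Fluidigm TaqMan qRT-PCR with three housekeeping genes for normalization, analyzed for up- or down-regulation against 0.5% DMSO. HepaRG cultures dosed 48 h at eight half-log concentrations up to 100 uM, duplicates.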

[2] = read-out: ABC Transporter (ABCC3), ABCC3 (gene 8714); experiment: LTEA_HepaRG_ABCC3: Life Technologies and Expression Analysis (LTEA) Assay for ABC Transporter (ABCC3) using HepaRG (AID 2283462)
In short: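 Transcript level by TaqMan qRT-PCR, normalised to three housekeeping genes, fitted in both directions relative to vehicle. Chemicals tested in duplicate at eight half-log concentrations up to 100 uM for 48 h on HepaRG cells (0.5% DMSO).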

[3] = read-out: ABC Transporter (ABCC2), ABCC2 (gene 1244); experiment: LTEA_HepaRG_ABCC2: Life Technologies and Expression Analysis (LTEA) Assay for ABC Transporter (ABCC2) using HepaRG (AID 2283464)
In short: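 Endpoint is ABCC2 transcript level from qRT-PCR, normalized to three housekeeping genes and fitted bidirectionally relative to DMSO. Human HepaRG cells received test chemical for 48 h at up to 100 uM (8 points, half-log steps, 0.5% DMSO), duplicate wells.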

[4] = read-out: Broad substrate specificity ATP-binding cassette transporter ABCG2 (Homo sapiens) (UniProt Q9UNQ0); experiment: LTEA_HepaRG_ABCG2: Life Technologies and Expression Analysis (LTEA) Assay for ABC Transporter (ABCG2) using HepaRG (AID 2283465)
In short: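 Read-out is ABCG2 mRNA induction or loss quantified by qRT-PCR after 48 h chemical treatment of human HepaRG cells, normalized to three housekeeping genes. Concentrations reached 100 uM top in half-log steps; fitting was bidirectional against 0.5% DMSO.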

[5] = read-out: ATP-citrate lyase (ACLY), ACLY (gene 47); experiment: LTEA_HepaRG_ACLY: Life Technologies and Expression Analysis (LTEA) Assay for ATP-citrate lyase (ACLY) using HepaRG (AID 2283466)
In short: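 HepaRG, 48 h exposure, 8-pt half-log dilutions (top 100 uM), 0.5% DMSO. Readout: ACLY mRNA, TaqMan qRT-PCR, housekeeping-normalized (ACTB/GAPDH/POLR2A). Bidirectional curve fit vs DMSO.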

[6] = read-out: Peroxisomal acyl-coenzyme A oxidase 1 (ACOX1) gene, ACOX1 (gene 51); experiment: LTEA_HepaRG_ACOX1: Life Technologies and Expression Analysis (LTEA) Assay for Peroxisomal acyl-coenzyme A oxidase 1 (ACOX1) gene using HepaRG (AID 2283467)
In short: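 Measured by qRT-PCR against three housekeeping genes: ACOX1 transcript change in human HepaRG cells after 48 h dosing. Concentrations ran up to 100 uM in half-log steps. Curves were fitted bidirectionally relative to 0.5% DMSO.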

[7] = read-out: Alkaline Phosphatase, Placental (ALPP) gene, ALPP (gene 250); experiment: LTEA_HepaRG_ALPP: Life Technologies and Expression Analysis (LTEA) Assay for Alkaline Phosphatase, Placental (ALPP) gene using HepaRG (AID 2283468);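 on AC50: differentiated human HepaRG liver cells in serum-free induction medium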
In short: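 ALPP transcript level, measured by qRT-PCR and normalized to three housekeeping genes (ACTB, GAPDH, POLR2A), after 48 h dosing of differentiated HepaRG in serum-free induction medium. Top concentration 100 uM with half-log dilutions (8 points, 0.5% DMSO, duplicates); bidirectional fitting relative to DMSO.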

[8] = read-out: Bcl-2 (BAD) gene, BAD (gene 572); experiment: LTEA_HepaRG_BAD: Life Technologies and Expression Analysis (LTEA) Assay for Bcl-2 (BAD) gene using HepaRG (AID 2283469)
In short: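 BAD transcript change, measured by qRT-PCR against three housekeeping genes and fitted in both directions relative to 0.5% DMSO, after 48 h chemical treatment of human HepaRG liver cells at concentrations up to 100 uM.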

[9] = read-out: Bcl-2 (BAX) gene, BAX (gene 581); experiment: LTEA_HepaRG_BAX: Life Technologies and Expression Analysis (LTEA) Assay for Bcl-2 (BAX) gene using HepaRG (AID 2283470)
In short: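 Concentration-response endpoint fitted in both directions relative to 0.5% DMSO vehicle. Human HepaRG cultures receive test chemicals for 48 h at up to 100 uM; BAX mRNA is quantified by qRT-PCR against housekeeping genes.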

Measured: AC50

Sequence of Broad substrate specificity ATP-binding cassette transporter ABCG2 (Homo sapiens) (Q9UNQ0 whole entry, looked up): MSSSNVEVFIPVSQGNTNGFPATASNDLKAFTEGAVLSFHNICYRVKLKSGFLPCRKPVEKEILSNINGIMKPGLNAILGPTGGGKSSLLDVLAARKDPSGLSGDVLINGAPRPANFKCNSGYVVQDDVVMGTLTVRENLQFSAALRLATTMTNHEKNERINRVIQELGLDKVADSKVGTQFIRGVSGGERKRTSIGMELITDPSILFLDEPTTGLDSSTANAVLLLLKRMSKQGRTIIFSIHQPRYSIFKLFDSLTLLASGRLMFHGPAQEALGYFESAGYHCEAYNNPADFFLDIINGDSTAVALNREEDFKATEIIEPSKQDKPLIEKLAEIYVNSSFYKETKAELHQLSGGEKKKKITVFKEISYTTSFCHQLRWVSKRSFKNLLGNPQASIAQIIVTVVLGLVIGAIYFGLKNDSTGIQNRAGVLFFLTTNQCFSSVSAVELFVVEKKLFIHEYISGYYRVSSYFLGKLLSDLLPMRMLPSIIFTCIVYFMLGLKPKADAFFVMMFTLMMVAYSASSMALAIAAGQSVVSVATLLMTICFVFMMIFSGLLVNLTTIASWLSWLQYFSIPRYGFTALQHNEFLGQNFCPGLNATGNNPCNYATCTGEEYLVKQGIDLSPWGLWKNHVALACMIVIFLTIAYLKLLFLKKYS

ClC1=C(Cl)C2(Cl)C3C(Cl)C(Cl)CC3C1(Cl)C2(Cl)Cl (stereo unspecified)
inactive: [1] | [2] | [6] | [8] | [9]
active: [3] 8.61 µM | [4] 21.4 µM | [5] 85.9 µM | [7] 9.92 µM

ClC(Cl)c1ccccc1
inactive: [1] | [2] | [3] | [4] | [5] | [6] | [7] | [8] | [9]

CCNc1nc(Cl)nc(NC(C)(C)C)n1
active: [3] 4.01 µM | [7] 9.92 µM
inactive: [1] | [2] | [4] | [5] | [6] | [8] | [9]

CC(Cc1ccc(OCC(=O)O)cc1)NCC(O)c1csc(C(F)(F)F)n1 (stereo unspecified)
active: [7] 0.0552 µM
inactive: [1] | [2] | [3] | [4] | [5] | [6] | [8] | [9]

O=C(O)C(Cl)Cl
inactive: [1] | [2] | [3] | [4] | [5] | [6] | [7] | [8] | [9]

Nc1ccc(Cl)cc1
inactive: [1] | [2] | [3] | [4] | [5] | [6] | [7] | [8] | [9]

CCOS(=O)(=O)OCC
inactive: [1] | [2] | [3] | [4] | [5] | [6] | [7] | [8] | [9]

c1cc2c3c(cccc3c1)CC2
inactive: [1] | [2] | [3] | [4] | [5] | [6] | [7] | [8] | [9]

OCC1CO1 (stereo unspecified)
inactive: [1] | [2] | [3] | [4] | [5] | [6] | [7] | [8] | [9]

CCCCCCCc1ccc(O)cc1
inactive: [1] | [2] | [3] | [4] | [5] | [6] | [7] | [8] | [9]

c1ccc(OP(Oc2ccccc2)Oc2ccccc2)cc1
inactive: [1] | [2] | [3] | [4] | [5] | [6] | [7] | [8] | [9]

CCCCc1ccccc1
inactive: [1] | [2] | [3] | [4] | [5] | [6] | [7] | [8] | [9]

O=P(Oc1ccccc1)(Oc1ccccc1)Oc1ccccc1
inactive: [1] | [2] | [6] | [8] | [9]
active: [3] 8.94 µM | [4] 8.36 µM | [5] 71.6 µM

O=C(O)C1C(C(=O)O)C2(Cl)C(Cl)=C(Cl)C1(Cl)C2(Cl)Cl (stereo unspecified)
inactive: [1] | [2] | [3] | [4] | [5] | [6] | [7] | [8] | [9]

CCCN(CCC)c1c([N+](=O)[O-])cc(C(C)C)cc1[N+](=O)[O-]
active: [2] 0.246 µM | [3] 18.3 µM | [4] 18.1 µM | [5] 0.129 µM
inactive: [1] | [6] | [7] | [8] | [9]

Cc1ccc([N+](=O)[O-])cc1C
inactive: [1] | [2] | [3] | [4] | [5] | [6] | [7] | [8] | [9]

ClC(Cl)(Cl)c1ccccc1
inactive: [1] | [2] | [3] | [4] | [5] | [6] | [7] | [8] | [9]

CSC(C)(C)C=NO
inactive: [2] | [3] | [4] | [5] | [6] | [7] | [8] | [9]

CCOC(=O)c1ccccc1C(=O)OCC
inactive: [1] | [2] | [3] | [4] | [5] | [6] | [7] | [8] | [9]

Cc1cccc(N)c1
inactive: [1] | [2] | [3] | [4] | [5] | [6] | [7] | [8] | [9]

Cc1ccc(O)cc1C
inactive: [1] | [2] | [3] | [4] | [5] | [6] | [7] | [8] | [9]

CCCCN(CCCC)N=O
inactive: [1] | [2] | [3] | [4] | [5] | [6] | [7] | [8] | [9]
